Screening results as filed in PubChem BioAssay.
This is a sample that favours compounds with a hit; in the whole collection about 5.7% have one here.
hcDAF12 agonist: H. contortus DAF-12 nuclear receptor activators, primary screen, cell-based, luminescence, HEK293, lit1-tk-luc reporter | HEK293 hcDAF-12 lit1-tk-luc reporter; 0% DMSO, 100% Δ7-dafachronic acid | activation, % at 6.8 µM | 370,000 tested, 1.4% active | AID 652067, 2013;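 active = activation above the mean of all tested compounds plus 3 SD, cut at about 5.5% in these data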;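 also: 100% = response to 3 µM Δ7-dafachronic acid high control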
ssDAF12 agonist: S. stercoralis DAF-12 nuclear receptor activators, primary screen, cell-based, luminescence, HEK293, GRIP1 co-expression, lit1-tk-luc. Nuclear hormone receptor DAF-12 (Strongyloides stercoralis). HEK293 ssDAF-12/GRIP1 lit1-tk-luc reporter; % of 3 µM dafachronic acid response. activation, % at 6.8 µM. 370,000 tested, 1% active;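 active = activation above the mean over all tested compounds plus 3 SD, cut at about 0.9% in these data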;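 also: 0% = DMSO-only wells and 100% = 3 µM delta7-dafachronic acid wells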
DAX1 inh-1: DAX1 (NR0B1) inhibitors, primary screen, cell-based, HEK293, Gal4-DAX1, luciferase luminescence; inhibition, % at 6.75 µM; HEK293 Gal4-DAX1 luciferase reporter; 340,000 tested, 0.99% active; Nuclear receptor subfamily 0 group B member 1 (Homo sapiens), P51843; AID 504766, 2011;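 active = inhibition above the mean over all tested compounds plus 3 SD, cut at about 4.2% in these data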;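 also: 0% = DAX1-transfected cells with DMSO and 100% = empty-vector control cells with DMSO; inhibition shows as a rise in luminescence from relieved DAX1 repression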
Target sequence (P51843 207-470 limits assumed): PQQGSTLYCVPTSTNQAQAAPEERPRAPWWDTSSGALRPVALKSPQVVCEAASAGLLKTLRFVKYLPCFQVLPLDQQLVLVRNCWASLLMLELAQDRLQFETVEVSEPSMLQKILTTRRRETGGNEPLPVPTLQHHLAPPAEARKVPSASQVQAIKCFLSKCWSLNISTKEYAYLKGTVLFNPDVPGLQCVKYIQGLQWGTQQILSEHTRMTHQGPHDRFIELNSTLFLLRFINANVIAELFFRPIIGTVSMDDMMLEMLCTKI
hgDAF12 agonist: H. glycines DAF-12 receptor agonists, primary screen, cell-based, luminescence, HEK293, GAL4 fusion, UAS-luciferase | activation, % at 6.8 µM | AID 687014, 2013 | HEK293 GAL4-hgDAF12 UAS-luciferase reporter, agonist luminescence; normalized to butyrate control | 370,000 tested, 1.8% active;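 active = activation above a cutoff set at the mean of all screened compounds plus 3 SD, cut at about 10% in these data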;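 also: 0% = DMSO wells and 100% = sodium butyrate wells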
DAX1 inh-2: DAX1 (NR0B1) inhibitors on StAR promoter, primary screen, cell-based, luminescence, SF-1 (NR5A1), full-length DAX-1 | HEK293T StAR-luciferase reporter, SF-1/DAX-1 repression relief | AID 652010, 2013 | inhibition, % at 6.8 µM | 370,000 tested, 1.1% active;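 active = inhibition above the mean over all tested compounds plus 3 SD, cut at about 3.6% in these data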;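 also: 0% = DAX-1 cells with DMSO and 100% = cells lacking DAX-1 with DMSO; higher inhibition means more luminescence from relief of DAX-1 repression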
AHR act: AHR activators, primary screen, cell-based, luminescence, luciferase reporter, human; AHR-responsive luciferase reporter cells; activation, % at 5 µM; 320,000 tested, 2.5% active; AID 2796, 2010; in the data active = activation above about 47%;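 also: 0% = vehicle wells and 100% = reference agonist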
* marks the source's active call; other numbers are inactive results; / = no result shown.

SMILES	hcDAF12 agonist	ssDAF12 agonist	DAX1 inh-1	hgDAF12 agonist	DAX1 inh-2	AHR act
Cc1nc2ccccc2c(=O)n1/N=C/c1ccco1	-3	-1	0	4	1	1
COc1ccccc1Cc1c(C2CCCCC2)nc2ccc(C)cn12	2	0	/	1	-2	/
O=C(NCCCN1CCc2ccccc2C1)C1CCN(S(=O)(=O)N2CCCC2)CC1	5.8*	0	-1	1	0	2
Nc1ncnc(N)c1N=Nc1ccccc1	-2	-2	1	0	1	/
O=C1OCCC1Sc1nnnn1-c1ccc(Cl)cc1 (stereo unspecified)	-2	-2	-1	2	0	2
CC(CNC(=O)COC(=O)c1ccco1)c1ccccc1 (stereo unspecified)	0	-1	1	1	1	-2
O=C(NNC1=C(C(=O)C(F)(F)F)CCC1)c1cccc(Cl)c1	2	-1	5.2*	13*	2	3
O=C(NCC(=O)N1CCCCCCC1)c1ccc(Cl)cc1	3	-1	2	12*	0	3
C/C(=N\Nc1ccc(F)cc1F)c1ccc(Br)s1	1	-1	2	-1	0	54*
CC(C)(C)c1ccc(-c2nc(-c3ccncc3)no2)cc1	2	0	2	6	3.7*	-6
CC(=O)c1sc(N/N=C\c2ccc(Br)cc2)nc1C	0	-1	1	8	2	19
O=C(N/N=C/c1c[nH]c2ccccc12)c1cc(-c2ccccc2)n[nH]1	1	0	1	2	0	38
Cn1c(=O)[nH]c2ncn(C)c2c1=O	0	-1	0	11*	1	-1
COCC(=O)Nc1c(C(=O)Nc2cccc(OC)c2)oc2ccccc12	0	0	1	9	0	70*
COc1ccc2cc(C3CC(c4ccco4)=NN3S(C)(=O)=O)c(Cl)nc2c1 (stereo unspecified)	0	-1	3	-2	0	0
O=C(N/N=C/c1cn(-c2ccccc2)nc1-c1cc2ccccc2o1)c1ccccc1Br	4	1	3	7	3	31
N#Cc1ccccc1OCC(=O)Nc1nnc(C2CC2)s1	-1	-1	0	-1	2	64*
Cn1c(NC2=NC3(CCCC3)C3=C(CCCC3=O)N2)nc2ccccc21	0	-1	/	1	/	/
CSc1nc2sc3c(c2c(=O)[nH]1)CCC(C)C3 (stereo unspecified)	-1	-2	-1	1	1	69*
Cc1ccccc1C(=O)Nc1ccnn1C1CCN(Cc2c(C)n(C)c3ccccc23)CC1	6.1*	-1	1	0	0	/
FC(F)(F)c1ccc(C2NCCc3sccc32)cc1 (stereo unspecified)	3	-1	1	5	1	65*
CC/C(=N\NC(=O)c1cc(C2CC2)[nH]n1)c1ccccc1	3	-1	1	2	1	26
O=C(N[C@H](Cc1ccccc1)C(=O)NC1CCCCC1)[C@H]1O[C@@H](n2ccc(=O)[nH]c2=O)[C@H](O)[C@@H]1O	1	-1	/	-3	0	/
Cc1nn(Cc2ccccc2)c(Cl)c1C(=O)NCCc1ccccc1	2	1	1	11*	3.8*	12
Cc1ccc(OC(C)C(=O)Nc2ccccc2C(=O)N2CCN(C)CC2)cc1 (stereo unspecified)	-1	-1	0	-5	0	0
SMILES	hcDAF12 agonist	ssDAF12 agonist	DAX1 inh-1	hgDAF12 agonist	DAX1 inh-2	AHR act
Cc1cccc(N(C(=O)CCC(=O)Nc2cc(C)on2)C(C(=O)NC2CCCC2)c2ccc(C)o2)c1 (stereo unspecified)	-1	2.2*	-1	4	1	5
CCCCCCCCN1C(=O)[C@H](CC(=O)NCc2cccc3ccccc23)C[C@@]2(C(=O)OCC)CCC=C12	-2	0	/	-2	3	/
CCOC(=O)c1ccc(Cl)c(S(=O)(=O)N2CCCC2)c1	-1	-2	1	-5	0	1
COCCN(C(=O)CCN1C(=O)C2CC=CCC2C1=O)c1c(N)n(CC(C)C)c(=O)[nH]c1=O (stereo unspecified)	1	-1	-1	2	1	-1
O=C(/C=C/c1ccc2c(c1)OCCO2)c1ccccc1	4	-1	/	11*	1	1
Cc1nc(SCc2ccccc2)nc2c1CCC2	0	0	2	11*	3	0
Brc1cccc(-c2nc(-c3ccncc3)no2)c1	-1	-1	2	4	0	52*
Cc1ccc(NC(=O)Cc2c[nH]c3ccccc23)cc1S(=O)(=O)N1CCCCCC1	6.2*	-1	0	3	0	26
Nc1c(C(=O)c2ccc(Br)s2)oc2ccccc12	3	0	0	4	0	68*
Cc1c(C(N)=O)c(N)c(C(=O)c2ccccc2)n1-c1ccccc1	-1	-2	5.0*	-1	-1	1
O=C(NC1=NCCS1)c1ccccc1Cl	-1	-2	-1	2	1	-1
O=C1c2ccccc2C(c2nnnn2-c2ccc3c(c2)OCCO3)N1CCc1c[nH]c2ccccc12 (stereo unspecified)	2	0	/	-2	0	/
C#CCSc1nnc(-c2cccc3ccccc23)o1	5	1.7*	0	9	0	27
COc1ccccc1NC(=O)C1=C(C)NC(=O)NC1c1ccccc1[N+](=O)[O-] (stereo unspecified)	3	0	0	1	0	71*
CN1/C(=C\C(=S)NC(=O)c2ccccc2Cl)C(C)(C)c2ccccc21	-1	-2	-1	-2	-1	20
O=C(NC(=S)NN1CCCCC1c1cccnc1)c1ccc(Cl)cc1Cl (stereo unspecified)	3	-1	0	-1	0	3
CC(/C=N/n1c(-c2cc(C)[nH]n2)n[nH]c1=S)=C\c1ccccc1	-1	-1	0	1	0	78*
